# Results from PubChem BioAssay (EPA / NIEHS).
# Results filed as inconclusive are left out. Active and inactive are the calls of the source. Rule for the calls: active = hit-call score of the fitted dose curve at least 0.9, where 1 is the maximum; inconclusive = response in the unintended direction; inactive = score below 0.9.
# Legend:
# [1] = biological target: rat Serotonin, 5-Hydroxytryptamine Receptor 1 (5HT1), Non-Selective Binding, Htr1a (gene 24473) (UniProt P19327); assay: NVS_GPCR_r5HT1_NonSelective: NovaScreen (NVS) G Protein-Coupled Receptor Assay for rat Serotonin, 5-Hydroxytryptamine Receptor 1 (5HT1), Non-Selective Binding (AID 2283286)
# In short: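 Binding of a radioligand to rat cortex membranes is read by filtration and scintillation counting after 1 h. Compounds were screened at 25 uM in duplicate. Actives were then titrated to a top of 50 uM. DMSO is the baseline.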
# [2] = biological target: rat Adrenergic, Alpha 1, Non-selective Receptor (Adra1), Adra1a (gene 29412) (UniProt P43140); assay: NVS_GPCR_rAdra1_NonSelective: NovaScreen (NVS) G Protein-Coupled Receptor Assay for rat Adrenergic, Alpha 1, Non-selective Receptor (Adra1) (AID 2283289)
# In short: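 Chemicals first screened in duplicate at 25 uM, then actives tested in concentration series up to 50 uM. Binding measured as displacement of radioligand from rat forebrain membrane receptors, 1 h, filtration with scintillation readout; DMSO baseline.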
# [3] = biological target: human Opioid Receptor Mu (Opiate Mu), OPRM1 (gene 4988) (UniProt P35372); assay: NVS_GPCR_hOpiate_mu: NovaScreen (NVS) G Protein-Coupled Receptor Assay for human Opioid Receptor Mu (Opiate Mu) (AID 2283290);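 note: hits lower bound tracer signal versus DMSO meaning displacement of the ligand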
# In short: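 Primary screen in duplicate at 25 uM, with actives followed in concentration series. CHO-derived receptor membranes, cell-free; bound radioligand read by scintillation counting after filtration at 2.5 h, decrease scored against DMSO.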
# [4] = tested on: rabbit Platelet Activating Factor Receptor (PAF), gene 100354046; assay: NVS_GPCR_rabPAF: NovaScreen (NVS) G Protein-Coupled Receptor Assay for rabbit Platelet Activating Factor Receptor (PAF) (AID 2283287)
# In short: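 Rabbit platelet membrane preparation; radioligand displacement read by filter-based scintillation counting 1 h after dosing, loss of signal versus DMSO. Primary screen in duplicate at 25 uM, actives followed up in concentration series.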
# [5] = biological target: human Opioid Receptor Delta 1 (Opiate D1), OPRD1 (gene 4985) (UniProt P41143); assay: NVS_GPCR_hOpiate_D1: NovaScreen (NVS) G Protein-Coupled Receptor Assay for human Opioid Receptor Delta 1 (Opiate D1) (AID 2283280)
# In short: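 Membrane preparations from CHO cells bearing the human receptor were incubated 1 h with test chemical, and bound radioligand was counted after filtration. Actives from 25 uM duplicate screening were retested in concentration-response.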
# [6] = biological target: human Thromboxane A2 Receptor (TXA2), TBXA2R (gene 6915) (UniProt P21731); assay: NVS_GPCR_hTXA2: NovaScreen (NVS) G Protein-Coupled Receptor Assay for human Thromboxane A2 Receptor (TXA2) (AID 2283282);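 note: actives reduce bound radioligand signal relative to DMSO baseline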
# Experimental: NVS_GPCR_hTXA2 is a biochemical, single-readout assay that uses extracted gene-proteins from Human platelets in a cell-free assay. Measurements were taken 1 hour after chemical dosing in a 96-well plate.NVS_GPCR_hTXA2 is one of one assay component(s) measured or calculated from the NVS_GPCR_hTXA2 assay. It is designed to make measurements of radioligand binding, a form of binding reporter, as detected with scintillation counting signals by Filter-based radiodetection technology.Data from the assay component NVS_GPCR_hTXA2 was analyzed into 1 assay endpoint. This assay endpoint, NVS_GPCR_hTXA2, was analyzed in the positive analysis fitting direction relative to DMSO as the negative control and baseline of activity. Using a type of binding reporter, loss-of-signal activity can be used to understand changes in the binding as they relate to the gene TBXA2R. Furthermore, this assay endpoint can be referred to as a primary readout, because the performed assay has only produced 1 assay endpoint. To generalize the intended target to other relatable targets, this assay endpoint is annotated to the gpcr intended target family, where the subfamily is rhodopsin-like receptor.
# Binding assays used specific radioligands (tritiated, iodinated) with non-radioactive competitive displacement ligands in agonist or antagonist protocols (as indicated) and various reference compounds and inhibitors to titrate specific binding to receptors and transporters. Most enzyme assays (CYPs, kinases, phosphatases, proteases, HDACs) used recombinant protein and specific substrates (fluorescence mostly, some colorimetric and radioactive) and inhibitors, followed by a biochemical separation of substrate and product. All assays for the biochemical HTS were initially run in duplicate at a single concentration (10 uM for CYP450 assays and 25 uM for all others). […] Each assay was run with positive and negative controls, and concurrent controls on every plate. The follow-up (secondary) screen tested active chemical-pairs in concentration series, as well as a few additional assays not tested in the primary screen, some selected negative inactives, and several cases re-run in the concentration series for confirmatory purposes.
# [7] = biological target: mouse Cholecystokinin, CCK1 Receptor (CCKA), Cckar (gene 12425) (UniProt O08786); assay: NVS_GPCR_mCCKAPeripheral: NovaScreen (NVS) G Protein-Coupled Receptor Assay for mouse Cholecystokinin, CCK1 Receptor (CCKA) (AID 2283285)
# Experimental: NVS_GPCR_mCCKAPeripheral is a biochemical, single-readout assay that uses extracted gene-proteins from Mouse pancreatic membranes in a tissue-based cell-free assay. Measurements were taken 2 hours after chemical dosing in a 96-well plate.NVS_GPCR_mCCKAPeripheral is one of one assay component(s) measured or calculated from the NVS_GPCR_mCCKAPeripheral assay. It is designed to make measurements of radioligand binding, a form of binding reporter, as detected with scintillation counting signals by Filter-based radiodetection technology.Data from the assay component NVS_GPCR_mCCKAPeripheral was analyzed into 1 assay endpoint. This assay endpoint, NVS_GPCR_mCCKAPeripheral, was analyzed in the positive analysis fitting direction relative to DMSO as the negative control and baseline of activity. Using a type of binding reporter, loss-of-signal activity can be used to understand changes in the binding as they relate to the gene Cckar. Furthermore, this assay endpoint can be referred to as a primary readout, because the performed assay has only produced 1 assay endpoint. To generalize the intended target to other relatable targets, this assay endpoint is annotated to the gpcr intended target family, where the subfamily is rhodopsin-like receptor.
# Binding assays used specific radioligands (tritiated, iodinated) with non-radioactive competitive displacement ligands in agonist or antagonist protocols (as indicated) and various reference compounds and inhibitors to titrate specific binding to receptors and transporters. Most enzyme assays (CYPs, kinases, phosphatases, proteases, HDACs) used recombinant protein and specific substrates (fluorescence mostly, some colorimetric and radioactive) and inhibitors, followed by a biochemical separation of substrate and product. All assays for the biochemical HTS were initially run in duplicate at a single concentration (10 uM for CYP450 assays and 25 uM for all others). Assay-chemical combinations meeting a pre-defined threshold (e.g., 30% inhibition and other criteria defined below) were then run in singleton concentration-response format with maximum concentration of 20 uM for CYPs and 50 uM for all others. Each assay was run with positive and negative controls, and concurrent controls on every plate. The follow-up (secondary) screen tested active chemical-pairs in concentration series, as well as a few additional assays not tested in the primary screen, some selected negative inactives, and several cases re-run in the concentration series for confirmatory purposes.
# [8] = biological target: human Vasopressin 1A Receptor (V1A), AVPR1A (gene 552) (UniProt P37288); assay: NVS_GPCR_hV1A: NovaScreen (NVS) G Protein-Coupled Receptor Assay for human Vasopressin 1A Receptor (V1A) (AID 2283284)
# In short: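 Single-concentration duplicate screen at 25 uM, with concentration-response follow-up (top 50 uM) for actives. The assay measured displacement of a radioligand from human platelet-derived receptor after 1.5 h, detected by filtration and scintillation counting.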
# [9] = biological target: human Orphanin, Opioid Related Nociceptin Receptor 1 (ORL1), OPRL1 (gene 4987) (UniProt P41146); assay: NVS_GPCR_hORL1: NovaScreen (NVS) G Protein-Coupled Receptor Assay for human Orphanin, Opioid Related Nociceptin Receptor 1 (ORL1) (AID 2283283)
# In short: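 Cell-free binding using HEK293-derived receptor protein: radioligand displacement measured by filter scintillation 1 hour after dosing. Primary testing at 25 uM in duplicate, followed by singleton concentration series up to 50 uM; DMSO served as negative control.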
# [10] = biological target: human Neurotensin Receptor (NTS), NTSR1 (gene 4923) (UniProt P30989); assay: NVS_GPCR_hNTS: NovaScreen (NVS) G Protein-Coupled Receptor Assay for human Neurotensin Receptor (NTS) (AID 2283279)
# In short: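 Compounds competed with a radiolabelled ligand for binding to CHO-derived human neurotensin receptor; bound signal counted after filtration, 1 h. Screened first at a single concentration of 25 uM in duplicate, then concentration series to 50 uM maximum for actives.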
# Chain of human Opioid Receptor Delta 1 (Opiate D1), OPRD1 (gene 4985) (P41143 whole entry, looked up): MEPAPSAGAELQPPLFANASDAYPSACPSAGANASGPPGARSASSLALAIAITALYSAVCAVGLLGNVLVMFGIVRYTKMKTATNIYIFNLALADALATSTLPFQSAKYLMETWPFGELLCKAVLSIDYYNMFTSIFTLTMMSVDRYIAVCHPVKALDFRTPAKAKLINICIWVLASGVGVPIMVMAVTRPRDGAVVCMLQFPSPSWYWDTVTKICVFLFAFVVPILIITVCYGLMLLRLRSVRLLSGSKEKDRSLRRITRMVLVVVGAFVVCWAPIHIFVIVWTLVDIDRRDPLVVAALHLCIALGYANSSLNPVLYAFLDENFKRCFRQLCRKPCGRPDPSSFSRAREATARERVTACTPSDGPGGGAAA
# Chain of mouse Cholecystokinin, CCK1 Receptor (CCKA), Cckar (gene 12425) (O08786 whole entry, looked up): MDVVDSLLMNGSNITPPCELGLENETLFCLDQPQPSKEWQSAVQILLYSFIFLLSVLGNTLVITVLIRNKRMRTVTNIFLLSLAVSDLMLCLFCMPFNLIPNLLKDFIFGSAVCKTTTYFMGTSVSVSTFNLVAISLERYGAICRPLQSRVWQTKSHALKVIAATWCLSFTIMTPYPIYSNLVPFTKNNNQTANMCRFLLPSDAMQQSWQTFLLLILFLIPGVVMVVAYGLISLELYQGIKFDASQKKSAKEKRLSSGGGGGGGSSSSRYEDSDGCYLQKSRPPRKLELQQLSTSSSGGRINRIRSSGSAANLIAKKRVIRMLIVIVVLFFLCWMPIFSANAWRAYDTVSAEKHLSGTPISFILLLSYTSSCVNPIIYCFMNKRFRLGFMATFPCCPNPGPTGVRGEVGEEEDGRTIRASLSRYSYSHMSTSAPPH
# Chain of human Thromboxane A2 Receptor (TXA2), TBXA2R (gene 6915) (P21731 whole entry, looked up): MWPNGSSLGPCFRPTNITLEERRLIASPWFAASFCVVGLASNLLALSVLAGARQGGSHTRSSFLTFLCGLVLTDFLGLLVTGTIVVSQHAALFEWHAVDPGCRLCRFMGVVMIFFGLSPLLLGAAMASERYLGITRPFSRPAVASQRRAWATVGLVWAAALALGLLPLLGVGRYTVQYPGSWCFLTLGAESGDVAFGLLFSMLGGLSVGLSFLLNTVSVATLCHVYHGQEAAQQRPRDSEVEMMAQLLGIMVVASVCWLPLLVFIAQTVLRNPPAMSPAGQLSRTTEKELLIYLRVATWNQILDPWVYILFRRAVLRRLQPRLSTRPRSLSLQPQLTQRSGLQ
# Chain of human Orphanin, Opioid Related Nociceptin Receptor 1 (ORL1), OPRL1 (gene 4987) (P41146 whole entry, looked up): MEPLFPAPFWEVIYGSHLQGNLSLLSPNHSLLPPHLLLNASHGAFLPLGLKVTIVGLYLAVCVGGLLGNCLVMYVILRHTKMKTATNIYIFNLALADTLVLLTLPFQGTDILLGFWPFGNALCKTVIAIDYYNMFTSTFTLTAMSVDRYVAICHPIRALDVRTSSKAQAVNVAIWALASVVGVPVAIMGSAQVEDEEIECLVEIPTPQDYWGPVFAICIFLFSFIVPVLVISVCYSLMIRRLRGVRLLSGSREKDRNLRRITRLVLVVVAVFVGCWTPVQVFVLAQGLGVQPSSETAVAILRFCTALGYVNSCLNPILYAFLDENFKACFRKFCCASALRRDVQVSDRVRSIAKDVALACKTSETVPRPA
# Chain of human Opioid Receptor Mu (Opiate Mu), OPRM1 (gene 4988) (P35372 whole entry, looked up): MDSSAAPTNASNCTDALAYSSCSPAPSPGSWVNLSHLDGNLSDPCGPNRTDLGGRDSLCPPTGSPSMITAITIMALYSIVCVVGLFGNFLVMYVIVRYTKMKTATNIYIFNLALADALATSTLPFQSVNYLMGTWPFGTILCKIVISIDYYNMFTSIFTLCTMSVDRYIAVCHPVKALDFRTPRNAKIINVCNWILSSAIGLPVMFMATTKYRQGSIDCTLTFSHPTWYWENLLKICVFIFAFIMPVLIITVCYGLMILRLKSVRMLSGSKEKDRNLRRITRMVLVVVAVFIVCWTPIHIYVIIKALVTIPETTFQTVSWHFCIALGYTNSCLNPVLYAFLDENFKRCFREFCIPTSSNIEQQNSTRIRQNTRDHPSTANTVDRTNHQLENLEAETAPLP
# Chain of rat Serotonin, 5-Hydroxytryptamine Receptor 1 (5HT1), Non-Selective Binding, Htr1a (gene 24473) (P19327 whole entry, looked up): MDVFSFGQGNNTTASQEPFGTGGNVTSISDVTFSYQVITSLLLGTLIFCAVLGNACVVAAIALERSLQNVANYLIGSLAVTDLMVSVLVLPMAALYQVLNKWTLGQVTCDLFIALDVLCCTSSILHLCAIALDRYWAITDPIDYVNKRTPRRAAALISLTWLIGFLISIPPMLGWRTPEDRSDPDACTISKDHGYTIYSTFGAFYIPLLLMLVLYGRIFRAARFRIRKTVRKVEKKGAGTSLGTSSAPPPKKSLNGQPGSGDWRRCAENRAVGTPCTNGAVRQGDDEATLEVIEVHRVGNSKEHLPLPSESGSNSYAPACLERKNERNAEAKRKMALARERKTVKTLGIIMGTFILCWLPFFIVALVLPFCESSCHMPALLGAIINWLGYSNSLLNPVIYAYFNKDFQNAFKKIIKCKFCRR
# Chain of rat Adrenergic, Alpha 1, Non-selective Receptor (Adra1), Adra1a (gene 29412) (P43140 whole entry, looked up): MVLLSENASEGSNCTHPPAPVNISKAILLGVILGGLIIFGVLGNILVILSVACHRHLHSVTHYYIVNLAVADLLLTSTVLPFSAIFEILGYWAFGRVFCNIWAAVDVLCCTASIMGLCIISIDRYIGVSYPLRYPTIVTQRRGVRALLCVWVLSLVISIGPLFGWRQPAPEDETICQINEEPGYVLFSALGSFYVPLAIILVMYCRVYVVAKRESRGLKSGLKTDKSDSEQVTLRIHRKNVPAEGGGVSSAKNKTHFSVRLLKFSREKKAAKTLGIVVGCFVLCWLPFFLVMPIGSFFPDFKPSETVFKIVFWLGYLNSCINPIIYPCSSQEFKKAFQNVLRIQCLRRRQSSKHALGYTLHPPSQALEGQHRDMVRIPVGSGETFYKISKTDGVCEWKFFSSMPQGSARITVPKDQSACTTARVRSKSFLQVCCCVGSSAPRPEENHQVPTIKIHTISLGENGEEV
# Chain of human Vasopressin 1A Receptor (V1A), AVPR1A (gene 552) (P37288 whole entry, looked up): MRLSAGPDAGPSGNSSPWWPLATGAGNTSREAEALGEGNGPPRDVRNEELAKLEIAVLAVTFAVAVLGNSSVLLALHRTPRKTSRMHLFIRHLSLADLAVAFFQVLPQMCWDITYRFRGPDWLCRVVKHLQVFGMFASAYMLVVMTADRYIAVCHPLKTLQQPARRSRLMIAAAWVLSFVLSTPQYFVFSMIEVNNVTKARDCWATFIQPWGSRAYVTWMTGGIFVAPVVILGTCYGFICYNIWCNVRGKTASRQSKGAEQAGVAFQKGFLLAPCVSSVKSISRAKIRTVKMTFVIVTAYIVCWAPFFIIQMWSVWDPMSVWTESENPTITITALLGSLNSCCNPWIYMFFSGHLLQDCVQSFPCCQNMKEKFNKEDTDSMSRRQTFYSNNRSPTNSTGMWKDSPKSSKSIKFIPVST
# Chain of human Neurotensin Receptor (NTS), NTSR1 (gene 4923) (P30989 whole entry, looked up): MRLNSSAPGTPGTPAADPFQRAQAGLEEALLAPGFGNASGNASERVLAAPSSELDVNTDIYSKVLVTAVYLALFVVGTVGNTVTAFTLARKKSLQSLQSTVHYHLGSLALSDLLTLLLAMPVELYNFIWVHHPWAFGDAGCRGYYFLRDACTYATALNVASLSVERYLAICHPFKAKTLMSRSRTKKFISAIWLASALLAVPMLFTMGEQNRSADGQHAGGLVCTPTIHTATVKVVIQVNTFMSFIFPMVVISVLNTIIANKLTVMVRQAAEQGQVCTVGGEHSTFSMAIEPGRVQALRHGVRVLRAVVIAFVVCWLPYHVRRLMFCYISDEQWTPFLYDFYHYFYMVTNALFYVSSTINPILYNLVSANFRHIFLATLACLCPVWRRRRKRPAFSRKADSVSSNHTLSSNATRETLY
structure (smiles),measurement,setting,value
O=c1[nH]c2ccc(S(=O)CCN3CCC(Cc4ccc(F)cc4)CC3)cc2o1 (configuration not stated),outcome,[1],inactive
same,AC50,[2],1.07 µM (active)
CCOC(=O)c1ccc(C2CCC(NC[C@H](O)COc3ccc(O)c(NS(C)(=O)=O)c3)CC2)cc1 (some centres not stated),outcome,[3],inactive
CC[C@H]1CC[C@H](NCc2cc3c(cc2OC)[C@H]2C[C@H]2C(=O)N3C)[C@H](c2ccccc2)N1,AC50,[2],17.5 µM (active)
same,AC50,[3],5.7 µM (active)
COc1ccc(-n2nc(C(F)F)cc2-c2ccc(S(C)=O)cc2)cc1 (configuration not stated),AC50,[4],11.5 µM (active)
Cc1[nH]cnc1C[C@H]1CCc2c(C)c3ccccc3n2C1=O,outcome,[1],inactive
same,AC50,[4],0.958 µM (active)
same,AC50,[2],3.15 µM (active)
same,AC50,[3],6.29 µM (active)
CCC(C)(C)C(=O)O[C@H]1C[C@@H](C)C=C2C=C[C@H](C)[C@H](CC[C@@H]3C[C@@H](O)CC(=O)O3)[C@H]21,outcome,[5],inactive
same,outcome,[6],inactive
same,outcome,[3],inactive
Cn1c(=O)cc(Oc2ccc(F)cc2F)c2cnc(NCC(C)(C)O)nc21,AC50,[7],11.3 µM (active)
COc1ccc(/C=C/S(=O)(=O)NC(=O)c2ccc(C)cc2Cl)cc1,AC50,[7],22.7 µM (active)
O=C(OC[C@H]1O[C@@H](OC(=O)c2cc(O)c(O)c(OC(=O)c3cc(O)c(O)c(O)c3)c2)[C@H](OC(=O)c2cc(O)c(O)c(OC(=O)c3cc(O)c(O)c(O)c3)c2)[C@@H](OC(=O)c2cc(O)c(O)c(OC(=O)c3cc(O)c(O)c(O)c3)c2)[C@@H]1OC(=O)c1cc(O)c(O)c(OC(=O)c2cc(O)c(O)c(O)c2)c1)c1cc(O)c(O)c(OC(=O)c2cc(O)c(O)c(O)c2)c1,outcome,[6],inactive
same,AC50,[7],12 µM (active)
Cc1ccc(O)cc1,AC50,[8],22.1 µM (active)
O=C(O)c1cc(N=Nc2ccc(S(=O)(=O)Nc3ccccn3)cc2)ccc1O,AC50,[6],9.98 µM (active)
O=C(O)CC(O)C(=O)O (configuration not stated),outcome,[5],inactive
same,outcome,[9],inactive
same,outcome,[3],inactive
O=P(OC(CCl)CCl)(OC(CCl)CCl)OC(CCl)CCl,outcome,[6],inactive
same,outcome,[7],inactive
same,AC50,[4],8.52 µM (active)
CCn1nc(Cc2ccccc2)cc1C1CCN(C[C@H]2C[C@H](N(C)[C@@H](C(=O)O)C(C)C)C[C@@H]2c2cccc(F)c2)CC1,AC50,[3],8.81 µM (active)
COc1ccc2sc(C(=O)Nc3nnn[nH]3)c(OC(C)C)c2c1,AC50,[6],0.187 µM (active)
Cc1c(-c2cccnc2)c2ccccc2n1CCCCC(=O)O,AC50,[6],5.82 µM (active)
Nc1ccc(Nc2ccccc2)cc1,AC50,[2],32.3 µM (active)
CC(C)c1cccc(C(C)C)c1N1C(=O)c2ccc(O)cc2C1=O,AC50,[6],7.4 µM (active)
Cc1ccc(N)cc1O,outcome,[4],inactive
CN(C)c1ccc(N=NS(=O)(=O)O)cc1,AC50,[2],23.8 µM (active)
CCOc1cccc(-n2cc(C(=O)N3CCN(c4cc(C(=O)O)c5ccccc5c4)CC3)nc2-c2ccc(C)cc2)c1,AC50,[5],9.02 µM (active)
same,AC50,[6],6.65 µM (active)
same,AC50,[7],0.00589 µM (active)
same,AC50,[3],23.8 µM (active)
CCc1cc(SCc2sc(-c3ccc(C(F)(F)F)cc3)nc2CN2CCN(c3ccc(OC)cc3)CC2)ccc1OCC(=O)O,AC50,[5],7.88 µM (active)
same,AC50,[7],7.03 µM (active)
same,outcome,[2],inactive
same,AC50,[3],4.54 µM (active)
CC[C@H]1OC(=O)[C@H](C)[C@@H](O[C@H]2C[C@@](C)(OC)[C@@H](O)[C@H](C)O2)[C@H](C)[C@@H](O[C@@H]2O[C@H](C)C[C@H](N(C)C)[C@H]2O)[C@](C)(O)C[C@@H](C)C(=O)[C@H](C)[C@@H](O)[C@]1(C)O,outcome,[2],inactive
CCOC(=O)COc1ccc2c(c1)CC(NCC(O)c1cccc(Cl)c1)CC2 (configuration not stated),AC50,[3],5.18 µM (active)
CCCN(C1CCN(C(=O)C2CCNCC2)CC1)[C@@H]1CCc2ccc(OC)cc2C1,AC50,[1],8.67 µM (active)
same,AC50,[2],16.1 µM (active)
Cc1ccc(C)c(O)c1,AC50,[10],9.84 µM (active)
same,outcome,[2],inactive
CNS(=O)(=O)c1cc(C(=O)N2CCC(CCN3C4CCC3CC(n3c(C)nc5ccccc53)C4)(c3cccc(F)c3)CC2)c(Cl)cc1F (configuration not stated),outcome,[9],inactive
same,AC50,[4],1.33 µM (active)
same,AC50,[2],1.92 µM (active)
same,AC50,[3],4.96 µM (active)
On1ccccc1=S,AC50,[9],4.73 µM (active)
same,AC50,[1],16.2 µM (active)
same,outcome,[3],inactive
CCN(C(=O)c1cc(C)cc(OC[C@H](C)Nc2ccncc2)c1)C(C)C,AC50,[2],13.4 µM (active)
CC(C)=CCCC(C)CCO (configuration not stated),outcome,[3],inactive
CCCCCCc1ccc(O)cc1O,AC50,[6],5.72 µM (active)
same,outcome,[3],inactive
COc1cccc(-c2ccc(/C=C\CN3CCCCCC3)cc2Cl)c1,AC50,[5],15.5 µM (active)
same,AC50,[2],15.2 µM (active)
same,AC50,[3],12.3 µM (active)
O=C(CCCCCCCCc1cccnc1)N1CCC(C=C(c2ccccc2)c2ccccc2)CC1,AC50,[3],24.7 µM (active)
CC1=CC(=O)CC(C)(C)C1,AC50,[8],18.5 µM (active)
